Results as given in ChEMBL document CHEMBL3988442, “University of Dundee, Small-Polar-MMV Screening Library” (2021).
The campaign covered roughly 48,000 compounds. About 13,000 (27%) showed an effect of 50% or more. The list shows a part of the results.

Each molecule was assayed on Wolbachia pipientis (assay: Anti-Wolbachia Cell-Based Screen). Details: 5 µM.
Format: functional
Parameters: scale not given: in the data most compounds retested in dose-response had high values
With CC(C)N(C)CC(=O)NCC(O)c1cc2ccccc2s1 (centres undefined) the “Percent Effect” value was -11.06%. In the case of COc1cc(NCCNC(=O)c2cc[nH]c2C)cc(OC)c1, the “Percent Effect” value is reported as -11.29%. In the case of CNC(=O)CN(C)c1nc(-c2ccc(C(N)=O)cc2)nc2c1CCNC2, the “Percent Effect” value is reported as 117.3%. O=C(CSC1CCc2ccccc2NC1=O)NCCO (centres undefined) was tested, and the “Percent Effect” value was -0.2821%. With CNC(=O)c1ccc(C(=O)N2CCCC(n3ccnc3C)C2)cn1 (centres undefined) the “Percent Effect” value was 94.35%. With Cn1nc2c(cc1=O)CN(CCc1nc3ccccc3c(=O)[nH]1)CC2 the “Percent Effect” value was 5.907%. For COCCn1c(=O)n(C)c(=O)c2ccc(C3CCC(CN)CC3)nc21.Cl (centres undefined), the “Percent Effect” value was 114.4%. For CC(C)c1cc(NCC(O)c2ccc(F)cc2)n2nccc2n1 (centres undefined), the “Percent Effect” value was -15.19%. In the case of CCC1CCCCN1C(=O)CCn1cnc2sccc2c1=O (centres undefined), the “Percent Effect” value is reported as 3.224%. For OCC1CCCCN1CCCNCc1cc(O)c2cc(F)ccc2n1 (centres undefined), the “Percent Effect” value was 13.42%. For CCN(C)c1ncnc2c1CCN(C(=O)c1cccn1C)CC2, the “Percent Effect” value was -8.14%. For C1CCC(CN2Cc3nnn(CC4CC4)c3C(COCC3CC3)C2)C1.O=C(O)C(F)(F)F (centres undefined), the “Percent Effect” value was 107.6%. In the case of CC(C)C(C#N)N1CCN(Cc2nccn2CC(F)(F)F)CC1 (centres undefined), the “Percent Effect” value is reported as -1.445%. In the case of Cc1cc(C(=O)N2CCC3(C2)CN(c2cccnc2)C(=O)CN3C)[nH]n1.O=C(O)C(F)(F)F.O=C(O)C(F)(F)F (centres undefined), the “Percent Effect” value is reported as 112%. CCN(CC)Cc1ccccc1NC(=O)N(C)Cc1ccc(OC)cc1 was tested, and the “Percent Effect” value was -34.67%. With CS(=O)(=O)NCCC1CCCN(Cc2ccccc2F)C1 (centres undefined) the “Percent Effect” value was -31.18%. For CCCNC(=O)CCNC(=O)N1CCC(=Cc2ccccc2)CC1, the “Percent Effect” value was 1.443%. For Cc1cc(C[C@@H]2CCC[C@H]2NCc2cc(F)ccc2F)on1.O=C(O)CC(O)(CC(=O)O)C(=O)O, the “Percent Effect” value was 83.79%. With Cc1nc(C2CCCN2CCc2cccs2)no1 (centres undefined) the “Percent Effect” value was -9.357%. In the case of Cc1ncnc(NCCCN2CCCCC2CO)c1C (centres undefined), the “Percent Effect” value is reported as 93.53%. O=C(O)C(F)(F)F.O=C(c1ccsc1)N1C[C@H]2CN(Cc3cccnc3)C(=O)[C@H]2C1 was tested, and the “Percent Effect” value was -7.854%. For CN(C)C(=O)Cn1c2c(ccc1=O)CC(NCc1cccnc1)CC2 (centres undefined), the “Percent Effect” value was -16.54%. With COCCN1CCC(NCc2cccnc2)C1 (centres undefined) the “Percent Effect” value was -0.4239%. For COc1cccc(Cl)c1C(C(=O)O)N1CCC(O)(c2cccnc2)CC1 (centres undefined), the “Percent Effect” value was 0.4267%. COc1ccc(NC(=O)C2CC2)cc1OCc1cccnc1 was tested, and the “Percent Effect” value was -2.646%. Cc1csc(Nc2cc(C3CN(C(C)C)C3)nc(C)n2)n1 was tested, and the “Percent Effect” value was 95.99%. CNc1cccc(C2CCCN(C(=O)c3cscn3)C2)n1 (centres undefined) was tested, and the “Percent Effect” value was 98.56%. CCc1ccc2nc(C)cc(C(=O)NC3CCNC3=O)c2c1 (centres undefined) was tested, and the “Percent Effect” value was 1.98%. With CCN1C(=O)CC[C@@H]2[C@H]1CCN2C(=O)Cc1cccc(OC)c1 the “Percent Effect” value was -2.508%. N[C@H]1CN(C(=O)c2ccc(Cl)cc2O)C[C@@H]1C1CC1 was tested, and the “Percent Effect” value was -2.238%. In the case of Cl.NCc1ccc(OC(F)F)cc1OC(F)F, the “Percent Effect” value is reported as -11.87%. With O=C(NC1CCCNC1)c1cc(COc2cccc(C(F)(F)F)c2)[nH]n1 (centres undefined) the “Percent Effect” value was 2.713%. In the case of Cc1ccc(NC2(C(=O)NC(C)c3ncn[nH]3)CCCC2)cc1 (centres undefined), the “Percent Effect” value is reported as 4.641%. For Cc1nc(C(=O)NCc2ccc(N3CCNC(=O)C3)c(F)c2)cs1, the “Percent Effect” value was -8.487%. With CCn1c(CC2CCN(C(=O)C3CC(C(C)C)=NO3)CC2)nn(C)c1=O (centres undefined) the “Percent Effect” value was 5.338%. With CCN(CC)c1ncnc2c(C)nn(CC)c12 the “Percent Effect” value was 92.35%. With Nc1nc2c(c(N3CCCC(c4nnc5ccccn45)C3)n1)CCNC2 (centres undefined) the “Percent Effect” value was -10.49%. Cc1ncsc1CN1C[C@@H]2COC[C@]2(C(=O)NCc2cccnc2)C1.O=C(O)C(F)(F)F.O=C(O)C(F)(F)F was tested, and the “Percent Effect” value was 4.251%. Cc1nn(C)cc1C(=O)N1CCCN(C2Cc3ccccc3C2)CC1 was tested, and the “Percent Effect” value was -1.892%. With CCC(CC)c1cc(C(=O)N2CCN(CC(N)=O)CC2)on1 the “Percent Effect” value was 14.59%. For CC(c1ccco1)N(C(=O)NCc1ccon1)C1CC1 (centres undefined), the “Percent Effect” value was 5.216%. With COc1cc(C)c(CN2CCC3(CC2)[C@H](O)C[C@@H]3OCCN)cc1C the “Percent Effect” value was 3.65%. In the case of CCOCCn1nc(C2CCNCC2)n(Cc2ccccc2)c1=O, the “Percent Effect” value is reported as -5.43%. In the case of CC(NC(=O)Nc1nccs1)c1cccnc1 (centres undefined), the “Percent Effect” value is reported as -1.338%. For CC(C)(C)c1cn2nc(N3CCCCC3Cn3cncn3)sc2n1 (centres undefined), the “Percent Effect” value was 11.04%. With CNS(=O)(=O)c1ccc(CN2CCN3CCNC(=O)C3C2)cc1 (centres undefined) the “Percent Effect” value was -0.7065%. CCc1n[nH]c(C(=O)N2CCC3(CCCN(CCOC)C3=O)C2)c1C (centres undefined) was tested, and the “Percent Effect” value was 116.4%. CCNc1ncc(C(=O)NCC2OCCc3ccccc32)cn1 (centres undefined) was tested, and the “Percent Effect” value was -9.42%. For C=Cn1ncc(CN2C[C@@H]3CCCN3C[C@H]2CCSC)c1C, the “Percent Effect” value was -0.7089%. With COc1cccc(-c2ccnc3nc(N4CCCCC4)[nH]c(=O)c23)c1 the “Percent Effect” value was 120.5%. In the case of CCc1ccc(C(C)NC(=O)CN(C)Cc2ccc(C)o2)cc1 (centres undefined), the “Percent Effect” value is reported as 6.981%. CSCC[C@@H](CO)Nc1ccc(-c2nc(C3CC3)no2)cn1 was tested, and the “Percent Effect” value was -21.62%. In the case of CCCN1CCCC2(CCN(c3nccc(OC)n3)C2)C1=O (centres undefined), the “Percent Effect” value is reported as 1.241%. In the case of CC(C)c1nc(CNc2nccc(CCC(F)(F)F)n2)cs1, the “Percent Effect” value is reported as -5.11%.
